Activity calls are given as the source filed them. Rule for the calls: active = hit-call score of the fitted dose curve at least 0.9, where 1 is the maximum; inactive = score below 0.9.
Columns and labels:
[1] = CEETOX_H295R_TESTO: CeeTox H295R High-throughput Steroidogenesis Assay for Testosterone (TESTO) (AID 2283457); details: actives raise or lower the signal;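 for AC50: cells exposed to chemicals for 48 h before medium collection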
In short: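 Testosterone secreted into the medium over 48 h by H295R cells (maximum passage 10) was quantified by LC-MS/MS after MTBE extraction. Fitted in both directions against DMSO, with concentrations diluted until MTT viability was ≥70%.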

[2] = read-out: CFLAR gene, CFLAR (gene 8837); assay: LTEA_HepaRG_CFLAR: Life Technologies and Expression Analysis (LTEA) Assay for CFLAR gene using HepaRG (AID 2283455); details: mRNA level, 48 h; actives raise or lower the signal
In short: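 HepaRG cells were plated for 48 h, switched to serum-free induction medium, then exposed in duplicate for 48 h to 8 concentrations (top 100 uM, half-log steps, 0.5% DMSO). CFLAR mRNA was measured by qRT-PCR, normalized to ACTB, GAPDH and POLR2A.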

[3] = read-out: Forkhead box O1 (FOXO1), FOXO1 (gene 2308); assay: LTEA_HepaRG_FOXO1: Life Technologies and Expression Analysis (LTEA) Assay for Forkhead box O1 (FOXO1) using HepaRG (AID 2283456); details: mRNA level, 48 h; actives raise or lower the signal
In short: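 Differentiated human HepaRG cells in serum-free induction medium were exposed in duplicate for 48 h to eight half-log concentrations (top 100 uM, 0.5% DMSO). FOXO1 mRNA was measured by TaqMan qRT-PCR, normalised to ACTB, GAPDH and POLR2A, and fitted bidirectionally against DMSO.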

[4] = read-out: growth arrest and DNA damage 45 (GADD45B), GADD45B (gene 4616); assay: LTEA_HepaRG_GADD45B: Life Technologies and Expression Analysis (LTEA) Assay for growth arrest and DNA damage 45 (GADD45B) using HepaRG (AID 2283461); details: mRNA level, 48 h; actives raise or lower the signal
In short: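 Transcript level quantified by Fluidigm TaqMan qRT-PCR with three housekeeping genes for normalization, analyzed for up- or down-regulation against 0.5% DMSO. HepaRG cultures dosed 48 h at eight half-log concentrations up to 100 uM, duplicates.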

[5] = read-out: ABC Transporter (ABCC3), ABCC3 (gene 8714); assay: LTEA_HepaRG_ABCC3: Life Technologies and Expression Analysis (LTEA) Assay for ABC Transporter (ABCC3) using HepaRG (AID 2283462); details: mRNA level, 48 h; actives raise or lower the signal
In short: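 Transcript level by TaqMan qRT-PCR, normalised to three housekeeping genes, fitted in both directions relative to vehicle. Chemicals tested in duplicate at eight half-log concentrations up to 100 uM for 48 h on HepaRG cells (0.5% DMSO).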

[6] = read-out: ABC Transporter (ABCC2), ABCC2 (gene 1244); assay: LTEA_HepaRG_ABCC2: Life Technologies and Expression Analysis (LTEA) Assay for ABC Transporter (ABCC2) using HepaRG (AID 2283464); details: mRNA level, 48 h; actives raise or lower the signal
In short: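 Endpoint is ABCC2 transcript level from qRT-PCR, normalized to three housekeeping genes and fitted bidirectionally relative to DMSO. Human HepaRG cells received test chemical for 48 h at up to 100 uM (8 points, half-log steps, 0.5% DMSO), duplicate wells.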

[7] = read-out: Broad substrate specificity ATP-binding cassette transporter ABCG2 (Homo sapiens) (UniProt Q9UNQ0); assay: LTEA_HepaRG_ABCG2: Life Technologies and Expression Analysis (LTEA) Assay for ABC Transporter (ABCG2) using HepaRG (AID 2283465); details: mRNA level, 48 h; actives raise or lower the signal
In short: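 Differentiated HepaRG cells in serum-free induction medium were exposed for 48 h, in duplicate, to eight half-log concentrations up to 100 uM in 0.5% DMSO. ABCG2 mRNA was measured by TaqMan qRT-PCR, normalized to ACTB, GAPDH and POLR2A, and fitted bidirectionally versus DMSO.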

[8] = read-out: ATP-citrate lyase (ACLY), ACLY (gene 47); assay: LTEA_HepaRG_ACLY: Life Technologies and Expression Analysis (LTEA) Assay for ATP-citrate lyase (ACLY) using HepaRG (AID 2283466); details: mRNA level, 48 h; actives raise or lower the signal
In short: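 Differentiated human HepaRG cells in serum-free induction medium exposed 48 h, in duplicate, to eight half-log concentrations from 100 uM top in 0.5% DMSO; ACLY mRNA measured by qRT-PCR, normalized to ACTB, GAPDH, POLR2A, fitted bidirectionally versus DMSO.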

[9] = read-out: Peroxisomal acyl-coenzyme A oxidase 1 (ACOX1) gene, ACOX1 (gene 51); assay: LTEA_HepaRG_ACOX1: Life Technologies and Expression Analysis (LTEA) Assay for Peroxisomal acyl-coenzyme A oxidase 1 (ACOX1) gene using HepaRG (AID 2283467); details: mRNA level, 48 h; actives raise or lower the signal
In short: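 Differentiated human HepaRG cells were exposed in duplicate for 48 h in serum-free induction medium to eight half-log concentrations up to 100 uM in 0.5% DMSO. ACOX1 mRNA was then quantified by TaqMan qRT-PCR, normalized to ACTB, GAPDH and POLR2A.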

[10] = read-out: Bcl-2 (BAX) gene, BAX (gene 581); assay: LTEA_HepaRG_BAX: Life Technologies and Expression Analysis (LTEA) Assay for Bcl-2 (BAX) gene using HepaRG (AID 2283470); details: mRNA level, 48 h; actives raise or lower the signal
In short: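 Differentiated human HepaRG cells, plated 48 h then switched to serum-free induction medium, were exposed 48 h to 8 half-log concentrations up to 100 uM in 0.5% DMSO; BAX mRNA measured by qRT-PCR, normalized to ACTB, GAPDH, POLR2A.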

[11] = read-out: adenosine kinase (ADK) gene, ADK (gene 132); assay: LTEA_HepaRG_ADK: Life Technologies and Expression Analysis (LTEA) Assay for adenosine kinase (ADK) gene using HepaRG (AID 2283471); details: mRNA level, 48 h; actives raise or lower the signal
In short: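 Following 48 h exposure of HepaRG cells in 0.5% DMSO (top concentration 100 uM, duplicate wells), ADK mRNA induction or suppression was measured by qRT-PCR, normalised to ACTB/GAPDH/POLR2A, and fitted bidirectionally relative to vehicle.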

[12] = read-out: Alpha-fetoprotein (AFP) gene, AFP (gene 174); assay: LTEA_HepaRG_AFP: Life Technologies and Expression Analysis (LTEA) Assay for Alpha-fetoprotein (AFP) gene using HepaRG (AID 2283472); details: mRNA level, 48 h; actives raise or lower the signal
In short: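 Human HepaRG cells plated 48 h, then switched to serum-free induction medium and exposed in duplicate for 48 h to 8-point half-log series from 100 uM in 0.5% DMSO. AFP mRNA by qRT-PCR, normalized to ACTB, GAPDH, POLR2A; bidirectional fit versus DMSO.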

BCL2L11 (gene 10018) = assay: LTEA_HepaRG_BCL2L11: Life Technologies and Expression Analysis (LTEA) Assay for Bcl-2 (BCL2L11) gene using HepaRG (AID 2283473); details: mRNA level, 48 h; actives raise or lower the signal
In short: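 BCL2L11 transcript levels are measured by Fluidigm qRT-PCR, normalized to three housekeeping genes. HepaRG cultures were plated 48 h, then treated 48 h with test chemical (top 100 uM, half-log, 0.5% DMSO vehicle); curves were fitted bidirectionally against DMSO.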

[13] = read-out: Apolipoprotein A-V (APOA5) gene, APOA5 (gene 116519); assay: LTEA_HepaRG_APOA5: Life Technologies and Expression Analysis (LTEA) Assay for Apolipoprotein A-V (APOA5) gene using HepaRG (AID 2283474); details: mRNA level, 48 h; actives raise or lower the signal
In short: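 APOA5 transcript levels were quantified by qRT-PCR, normalized to three housekeeping genes, after 48 h chemical treatment of HepaRG cells (8 points, 100 uM maximum, half-log steps, 0.5% DMSO). Curves fitted in both directions against vehicle.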

[14] = read-out: Apoptosis regulator Bcl-2 (Homo sapiens) (UniProt P10415); assay: LTEA_HepaRG_BCL2: Life Technologies and Expression Analysis (LTEA) Assay for Bcl-2 gene using HepaRG (AID 2283475); details: mRNA level, 48 h; actives raise or lower the signal
In short: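 Differentiated HepaRG cells in serum-free induction medium were exposed for 48 h to eight half-log concentrations up to 100 uM in 0.5% DMSO, in duplicate. BCL2 mRNA was quantified by TaqMan qRT-PCR normalised to ACTB, GAPDH and POLR2A, with bidirectional fitting versus DMSO.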

[15] = read-out: Bcl-2 (BID) gene, BID (gene 637); assay: LTEA_HepaRG_BID: Life Technologies and Expression Analysis (LTEA) Assay for Bcl-2 (BID) gene using HepaRG (AID 2283476); details: mRNA level, 48 h; actives raise or lower the signal
In short: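 Differentiated HepaRG cells in serum-free induction medium were exposed in duplicate for 48 h to eight half-log concentrations up to 100 uM in 0.5% DMSO. BID mRNA was quantified by qRT-PCR, normalized to ACTB, GAPDH and POLR2A.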

Caspase-3 (Homo sapiens) = Caspase-3 (Homo sapiens) (UniProt P42574); assay: LTEA_HepaRG_CASP3: Life Technologies and Expression Analysis (LTEA) Assay for cysteine-aspartic acid protease (CASP3) using HepaRG (AID 2283477); details: mRNA level, 48 h; actives raise or lower the signal
In short: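 Expression of CASP3 was quantified by TaqMan qRT-PCR against three housekeeping genes (ACTB, GAPDH, POLR2A), bidirectionally versus 0.5% DMSO. HepaRG cultures received compounds in duplicate, top 100 uM with half-log steps, for 48 h in serum-free induction medium.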

[16] = read-out: ABC Transporter (ABCB1), ABCB1 (gene 5243); assay: LTEA_HepaRG_ABCB1: Life Technologies and Expression Analysis (LTEA) Assay for ABC Transporter (ABCB1) using HepaRG (AID 2283460); details: mRNA level, 48 h; actives raise or lower the signal
In short: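 Differentiated human HepaRG cells, plated 48 h then switched to serum-free induction medium, were exposed in duplicate to eight half-log concentrations up to 100 uM in 0.5% DMSO for 48 h. ABCB1 mRNA was measured by TaqMan qRT-PCR, normalized to ACTB/GAPDH/POLR2A.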

[17] = read-out: ABC Transporter (ABCB11), ABCB11 (gene 8647); assay: LTEA_HepaRG_ABCB11: Life Technologies and Expression Analysis (LTEA) Assay for ABC Transporter (ABCB11) using HepaRG (AID 2283463); details: mRNA level, 48 h; actives raise or lower the signal
In short: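 Differentiated human HepaRG cells were exposed for 48 h in serum-free induction medium to eight half-log concentrations up to 100 uM in 0.5% DMSO. ABCB11 mRNA was quantified by qRT-PCR, normalized to ACTB, GAPDH and POLR2A, and fitted bidirectionally versus DMSO.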

[18] = read-out: Cytochrome P450 (CYP24A1), CYP24A1 (gene 1591); assay: LTEA_HepaRG_CYP24A1: Life Technologies and Expression Analysis (LTEA) Assay for Cytochrome P450 (CYP24A1) using HepaRG (AID 2283478); details: mRNA level, 48 h; actives raise or lower the signal
In short: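 mRNA of CYP24A1 quantified by TaqMan qRT-PCR (ACTB/GAPDH/POLR2A normalization) after 48 h chemical exposure of HepaRG cells, top concentration 100 uM, half-log steps, 0.5% DMSO vehicle, duplicates. Curves fitted bidirectionally against DMSO baseline.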

Measured: AC50

Sequence of Apoptosis regulator Bcl-2 (Homo sapiens) (P10415 whole entry, looked up): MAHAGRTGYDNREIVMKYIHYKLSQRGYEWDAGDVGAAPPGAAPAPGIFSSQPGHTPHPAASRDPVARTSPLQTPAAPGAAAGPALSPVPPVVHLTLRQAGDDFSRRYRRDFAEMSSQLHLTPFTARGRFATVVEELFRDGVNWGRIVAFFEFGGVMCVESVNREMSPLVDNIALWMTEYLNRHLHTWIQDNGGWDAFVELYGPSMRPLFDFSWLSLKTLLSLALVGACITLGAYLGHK
Sequence of Broad substrate specificity ATP-binding cassette transporter ABCG2 (Homo sapiens) (Q9UNQ0 whole entry, looked up): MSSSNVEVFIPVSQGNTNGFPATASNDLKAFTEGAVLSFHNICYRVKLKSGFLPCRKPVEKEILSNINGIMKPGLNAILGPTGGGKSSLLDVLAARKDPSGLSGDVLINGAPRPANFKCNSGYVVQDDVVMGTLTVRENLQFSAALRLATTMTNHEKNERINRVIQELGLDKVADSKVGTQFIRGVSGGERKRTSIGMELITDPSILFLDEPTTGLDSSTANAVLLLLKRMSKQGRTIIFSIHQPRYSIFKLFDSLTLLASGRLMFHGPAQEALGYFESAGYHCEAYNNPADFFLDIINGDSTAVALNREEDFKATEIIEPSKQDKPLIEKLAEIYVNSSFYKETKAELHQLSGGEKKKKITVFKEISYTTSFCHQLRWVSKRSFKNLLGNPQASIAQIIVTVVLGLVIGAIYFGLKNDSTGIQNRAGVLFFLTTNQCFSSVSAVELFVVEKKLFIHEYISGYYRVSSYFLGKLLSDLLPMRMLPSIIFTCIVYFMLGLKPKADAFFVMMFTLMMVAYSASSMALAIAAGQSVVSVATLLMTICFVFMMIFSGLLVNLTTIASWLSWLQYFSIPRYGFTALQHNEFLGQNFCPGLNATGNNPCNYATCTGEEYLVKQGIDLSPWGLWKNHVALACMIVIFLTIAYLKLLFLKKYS
Sequence of Caspase-3 (Homo sapiens) (P42574 whole entry, looked up): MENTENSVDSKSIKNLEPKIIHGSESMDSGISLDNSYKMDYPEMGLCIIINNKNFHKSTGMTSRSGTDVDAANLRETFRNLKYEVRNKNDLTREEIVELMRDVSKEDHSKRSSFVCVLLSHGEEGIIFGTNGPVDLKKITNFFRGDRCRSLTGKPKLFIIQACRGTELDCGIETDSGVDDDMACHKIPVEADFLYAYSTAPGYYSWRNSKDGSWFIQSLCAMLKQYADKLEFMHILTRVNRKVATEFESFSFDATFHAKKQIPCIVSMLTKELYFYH

CCCCCc1ccc(O)cc1
active: [1] 50 µM

CC(C)CCOCCC(C)C
inactive: [1]

CS(=O)(=O)c1ccc([C@@H](CC2CCCC2)C(=O)Nc2cnccn2)cc1Cl
inactive: [2] | [3] | [4] | [5] | [6] | [8] | [9] | [11] | BCL2L11 (gene 10018) | [15] | Caspase-3 (Homo sapiens)
active: [7] 12.8 µM | [10] 41.3 µM | [12] 69.8 µM | [13] 71.2 µM | [14] 61.8 µM

N=C(N)c1ccc(OCCCCCOc2ccc(C(=N)N)cc2)cc1
inactive: [18]
active: [2] 30.5 µM | [3] 43.8 µM | [16] 4.87 µM | [4] 7.1 µM | [5] 3.46 µM | [17] 4.37 µM | [6] 25.6 µM | [7] 2.79 µM | [8] 35.9 µM | [9] 29 µM | [10] 6.28 µM | [11] 30.5 µM | [12] 7.45 µM | BCL2L11 (gene 10018) 3.64 µM | [13] 11.4 µM | [14] 73.6 µM | [15] 68.3 µM | Caspase-3 (Homo sapiens) 69.8 µM

O=C(CCCN1CCC(O)(c2ccc(Cl)cc2)CC1)c1ccc(F)cc1
inactive: [2] | [4] | [7] | [11] | BCL2L11 (gene 10018) | [13] | [15] | Caspase-3 (Homo sapiens) | [18]
active: [3] 81.2 µM | [16] 85.6 µM | [5] 50 µM | [17] 80.1 µM | [6] 80.7 µM | [8] 32 µM | [9] 67 µM | [10] 81.1 µM | [12] 67.8 µM | [14] 81.3 µM

CCCCC=O
inactive: [2] | [3] | [16] | [4] | [5] | [17] | [6] | [7] | [8] | [9] | [10] | [11] | [12] | BCL2L11 (gene 10018) | [13] | [14] | [15] | Caspase-3 (Homo sapiens) | [18]
